Results as given in the supplement of paper PMC4894684.
Structures can show the parent of a compound that is named as a salt. ± gives the standard deviation of the averaged measurements.

Tested on: Toxoplasma gondii RH (in HFF)
Test: parasite growth relative to the screen mean (all compounds = 100%); higher = less inhibition of parasite growth
Details: 5 µM; 72 h; oxygen 21 %
How it was run: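 Library compounds, held as 10 mM DMSO stocks, were pinned to 5 µM final onto confluent human foreskin fibroblasts in 96-well plates. The cells were infected within 2 h with RH β-Gal–GFP Toxoplasma (MOI 1:5), grown 72 h at 21% O2, and assayed for parasite number by CPRG β-Gal using in-plate standard curves. Growth is reported relative to the screen mean, in which all compounds = 100%, averaged over two screens, and CellTiter-Blue checked uninfected host-cell viability.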

Row | SMILES | parasite growth [%]
1 | C=CCN1C[C@H](C)N([C@H](c2ccc(C(=O)N(CC)CC)cc2)c2cccc(O)c2)C[C@H]1C | 110 ± 22
2 | Cc1nnc2ccc(-c3cccc(C(F)(F)F)c3)nn12 | 126 ± 14
3 | CCCN[C@@H]1CCc2c(OC)cccc2[C@@H]1C [(+)-AJ 76 hydrochloride] | 66.5 ± 24
4 | O=C1CCCN1CC#CCN1CCCC1 [Oxotremorine sesquifumarate] | 92 ± 32
5 | Cc1cc(C)cc(C(=O)OC2C[C@H]3CC[C@@H](C2)N3C)c1 (stereo partly drawn) [Tropanyl-3,5-dimethylbenzoate] | 97.3 ± 3.6
6 | CC12NC(Cc3ccccc31)c1ccccc12 (single isomer, unassigned; (+)) [(+)-MK 801 maleate] | 123 ± 15
7 | CO[C@]12C[C@@H](COC(=O)c3cncc(Br)c3)CN(C)[C@@H]1Cc1cn(C)c3cccc2c13 [Nicergoline] | 126 ± 5.7
8 | CN(C(=O)Cc1ccccc1)C(CN1CCCC1)c1ccccc1 (stereo not drawn) [N-MPPP Hydrochloride] | 112.4 ± 0.63
9 | c1ccc2nc(N3CCNCC3)ccc2c1 [Quipazine dimaleate] | 115 ± 8.3
10 | Clc1cccc(SC2CCNCC2)n1 [Anpirtoline hydrochloride] | 76.4 ± 27
11 | CC(N)Cc1c[nH]c2ccc(O)cc12 (stereo not drawn) [α-Methyl-5-hydroxytryptamine maleate] | 144 ± 31
12 | COc1cc2c(c(OC)c1OC)-c1ccc(OC)c(=O)cc1[C@@H](NC(C)=O)CC2 [Colchicine] | 115 ± 27
13 | C=CCN1C[C@H](C)N([C@H](c2ccc(C(=O)N(CC)CC)cc2)c2cccc(OC)c2)C[C@H]1C | 42.5 ± 3.7
14 | C[N+]1(C)CCc2cc3c(cc2[C@H]1[C@@H]1OC(=O)c2c1ccc1c2OCO1)OCO3 [(-)-Bicuculline methiodide] | 108 ± 8.7
15 | COc1ccc(C[C@H]2NC[C@H](O)[C@H]2OC(C)=O)cc1 [Anisomycin] | < 0
16 | CC[C@@H](CO)NC(=O)[C@@H]1C=C2c3cccc4c3c(cn4C)C[C@H]2N(C)C1 [Methysergide maleate] | 189 ± 24
17 | O=C(O)/C=C/CO [trans-4-Hydroxycrotonic acid] | 108 ± 8.3
18 | O=[N+]([O-])c1cc(O)c(O)c([N+](=O)[O-])c1 | 80.4 ± 42
19 | CCNC(=O)[C@H]1O[C@@H](n2cnc3c(N)ncnc32)[C@H](O)[C@@H]1O | 93 ± 12

Row | SMILES | parasite growth [%]
20 | NCCc1c[nH]c2ccc(O)cc12 [Serotonin] | 106 ± 15
21 | COc1ccc2c(c1)c(CCN1CCOCC1)c(C)n2C(=O)c1cccc(Cl)c1Cl | 145 ± 22
22 | CCOC(=O)c1ncn2c1[C@@H]1CCCN1C(=O)c1cc(OC)ccc1-2 | 93.9 ± 12
23 | CN(C(=O)Cc1ccc(Cl)c(Cl)c1)[C@H](CN1CCCC1)c1ccccc1 [ICI-199,441 hydrochloride] | 49.6 ± 10
24 | Cc1cccc(C(C)c2c[nH]cn2)c1C (stereo not drawn) [Medetomidine hydrochloride] | 24.7 ± 22
25 | O=C(O)c1nn(Cc2ccc(Cl)cc2Cl)c2ccccc12 [Lonidamine] | 77.9 ± 20
26 | O=C1/C(=C/c2ccccc2)C[C@@]2(O)[C@H]3Cc4ccc(O)c5c4[C@@]2(CCN3CC2CC2)[C@H]1O5 [BNTX maleate] | < 0
27 | CCCN(CCC)C1CCc2cccc(O)c2C1 (stereo not drawn) [8-Hydroxy-DPAT hydrobromide] | 121 ± 11
28 | O=C(O)c1ccc2[nH]cc(CCCCN3CC=C(c4ccccc4)CC3)c2c1 [Carmoxirole hydrochloride] | 103 ± 7.4
29 | O=c1[nH]c2ccccc2n1CCCN1CCC(n2c(=O)[nH]c3cc(Cl)ccc32)CC1 [Domperidone] | 129 ± 11
30 | C[C@H](Cc1ccc(OCC(=O)O)cc1)NC[C@H](O)c1cccc(Cl)c1 | 90.6 ± 30
31 | O=C1Nc2ccccc2C2(CCN(CCc3ccc(C(F)(F)F)cc3)CC2)O1 | 99.9 ± 20
32 | COC1(C[S@+]([O-])c2ccccc2)CCN(CCc2c[nH]c3ccc(F)cc23)CC1 | 67.1 ± 9.3
33 | Cc1nc(N)sc1CCN [Amthamine dihydrobromide] | 94 ± 4.8
34 | CCCCC/C=C\C/C=C\C/C=C\C/C=C\CCCC(=O)Nc1ccc(O)cc1 | 31.3 ± 14
35 | CCOC(=O)c1ncc2[nH]c3ccc(OCc4ccccc4)cc3c2c1COC | 83.8 ± 31
36 | NP(N)(=O)NC(=O)c1ccc(F)cc1 [Flurofamide] | 90 ± 34
37 | Cc1ccc2c(c1)C1(CCN(CCc3nc(-c4ccccc4)oc3C)CC1)OC(=O)N2 | 96.7 ± 3.8
38 | Cc1ncc(CN2CC=C(c3ccccc3)CC2)c(N)n1 | 135 ± 13
